The results in this text go back to PubChem BioAssay AID2023 (NMMLSC, 2009).

Values joined by “and” are separate entries in the source; they are usually repeats but may differ in a detail not shown here. Equal values may be shown once. Hit rate of the full screen: of about 320,000 compounds, about 1,100 (0.34%) were called active. This is one part of a sample in which actives are shown more often than they occur.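 How the source made its calls: active means GFP response vs DMSO above a set limit, about the screen mean plus 3 SD (cut at about 150% in these data); inconclusive means under 70 cell events counted for the yeast strain; inactive means the rest.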 Where a structure was tested more than once in an assay, its records may differ in their call.

The experiment is described as follows: modulators of LAP4-GFP expression in yeast, primary screen, S. cerevisiae, multiplex flow cytometry, MLPCN library (AID 2023). The note with it: 3 h, at 10 µM, stronger effect = higher value, median GFP as percent of DMSO wells. In general terms: Flow cytometry measures light scatter and fluorescence of single cells or particles in a stream.
Regarding `CCCc1[nH]nc2c1C(c1ccc(Br)s1)C(C#N)=C(N)O2` (stereo unspecified), the GFP response vs DMSO was 152% (active).
As for `Cc1ccc(C(=O)NNC(=O)C(C)Oc2ccc3ccccc3c2)o1` (stereo unspecified), the figure is 104% (inactive).
With `CC(C)[C@@H]1COC(c2cccc(C3=N[C@H](C(C)C)CO3)c2)=N1`, the GFP response vs DMSO is 163% (active).
Under `Cc1ccc(C(C[N+](=O)[O-])c2c(C)cc3ccccn23)cc1` (stereo unspecified) stands 97.5% (inactive); under `O=c1[nH]c(CN2CCOCC2)nc2cc(Cl)ccc12`, 92.7% (inactive).
With `COc1ccc(-n2nc(C(=O)NCC(=O)N3CCCCCC3)c3ccccc3c2=O)cc1Cl`, the GFP response vs DMSO is 112% (inactive).
Under `COc1cccc(CCNC(=O)c2cccc(NC(=O)C3=C(C)OCCS3)c2)c1` stands 93.6% (inactive); under `Oc1c(CN2CCCC2)cc(COCc2ccccc2)c2cccnc12`, 105% (inactive); under `Cc1cccc(NC(=O)CSc2nnc(CCNC(=O)OC(C)(C)C)o2)c1C`, 95.1% (inactive).
Under `CN(CCO)Cc1csc2ccc(Br)cc12` stands 106% (inactive); under `Oc1c(CN2CCN(c3ccc(F)cc3)CC2)cc(Cl)c2cccnc12`, 203% (active).
Regarding `O=C(Nc1nnc(-c2ccccc2)o1)c1cc(-c2cccs2)nc2ccccc12`, the GFP response vs DMSO is 112% (inactive).
Under `CC1=NNC(=O)C1Cc1c(Cl)cccc1Cl` (stereo unspecified) stands 98.6% (inactive).
As for `Cc1cc(=O)n2nc(N3CCCC(C(=O)NCCC4=CCCCC4)C3)sc2n1` (stereo unspecified), the figure is 196% (active); as for `COC(=O)c1ccc(/C=C2/C(=O)Oc3ccccc32)cc1`, 93.2% (inactive).
Turning to `O=C(CSc1ncn[nH]1)Nc1ccc(Br)cc1Br`, the GFP response vs DMSO is 93.9% (inactive).
As for `Cn1c(SCC(=O)Nc2cccc(NC(=O)c3cccs3)c2)nnc1-c1ccncc1`, the figure is 94.8% (inactive); as for `Oc1ccc(Br)cc1/C=N/Nc1ccccn1`, 287% (active).
As for `CCOc1ccc(NC(=O)CN(C)C(=O)COc2cccc(CC)c2)cc1OCC`, the figure is 100% (inactive); as for `O=[N+]([O-])c1ccc(S(=O)(=O)Nc2cccc(-c3ccc(N4CCCC4)nn3)c2)cc1`, 100% (inactive).
As for `Cc1c(O)c(C)c2c(c1O)C(=O)C[C@@H](c1ccccc1)O2`, the figure is 99.7% (inactive); as for `CCn1c(=S)[nH]c2cc(S(=O)(=O)N3CCOCC3)ccc21`, 89.3% (inactive).
On to `C=CCC1(CC=C)CCCN1C(=O)CC1C(=O)NCCN1Cc1ccccc1OC` (stereo unspecified), for which the GFP response vs DMSO is 93% (inactive).
As for `COc1ccc(C)cc1NC(=O)CN(C)S(=O)(=O)c1ccc2c(c1)n(C)c(=O)c(=O)n2C`, the figure is 94.1% (inactive); as for `Cc1cc2ccccc2n1CCNC(=O)COc1ccc2ccccc2c1`, 112% (inactive); as for `Cc1cc2ccccc2n1CCC(=O)O`, 154% (active).
As for `CC(C)c1nc(SCC(=O)Nc2cccc(C(=O)O)c2)c2c3c(sc2n1)CCCC3`, the figure is 99.7% (inactive); as for `CN(C)CCc1c[nH]c2ccc(Cn3cncn3)cc12`, 119% (inactive); as for `CCOc1ccc(-n2c(SC(C)C(=O)OC)nc3c(c2=O)SCC3)cc1` (stereo unspecified), 95.9% (inactive).
For `COc1ccc([C@H]2CC(=O)C=C(/C=C/c3ccccc3)C2)cc1`, the GFP response vs DMSO is 115% (inactive).
With `C[C@@H](CN1CCC[C@H]1CN1C(N)=NC[C@@H]1Cc1ccccc1)N1C[C@@H](Cc2ccccc2)N(CCCC2CCCC2)C1=N`, the GFP response vs DMSO was 96.6% (inactive).
As for `Cc1cccc(N)c1SC1CCCCC1O` (stereo unspecified), the figure is 92.2% (inactive); as for `CC[C@@H](C)[C@@H]1CN([C@@H](C)CN2CCC[C@H]2CN2C(N)=NC[C@H]2C(C)C)C(=N)N1CCc1ccc(Cl)c(Cl)c1`, 102% (inactive); as for `O=C(Nc1nnc(-c2ccc(Cl)cc2)o1)c1ccccc1Br`, 159% (active).
Turning to `COc1ccccc1NC(=O)C[n+]1ccccc1`, the GFP response vs DMSO was 109% (inactive).
Under `CCC(C)Sc1nnc(-c2c[nH]c3ccccc23)n1CCOC` (stereo unspecified) stands 90.4% (inactive); under `CC(C)(C)Nc1nc(-c2ccccn2)nc2ccccc12`, 90.7% (inactive); under `O=C(c1cccc(Cl)c1)N1CCN(Cc2ccccc2)CC1`, 101% (inactive).
Under `CC(C)CC(=O)N1CCN(Cc2cccc(Cl)c2)CC1` stands 102% (inactive); under `O=C(Nc1ccccc1C(F)(F)F)c1cc(-c2ccc(O)cc2)on1`, 151% (active); under `Cc1cc(=O)n2nc(N3CCCC(C(=O)NCc4ccc(Cl)cc4)C3)sc2n1` (stereo unspecified), 92.3% (inactive).
Under `CC1(C)CC(=O)CC2(C1)NCC(c1ccccc1Cl)c1c2[nH]c2ccccc12` (stereo unspecified) stands 107% (inactive).
With `Cc1ccc(OCC(=O)NCCCNC(=O)c2ccco2)cc1C`, the GFP response vs DMSO is 90% (inactive).
Under `CC12CN3CCN(CC(C3)/C1=N\NC(=O)c1ccccc1N)C2` stands 102% (inactive).
Under `O=C(O)Cc1csc(-c2cccc(Oc3ccccc3)c2)n1` stands 110% (inactive) and 152% (active); under `CCOC(=O)N1CCN(S(=O)(=O)c2ccc(Br)cc2)CC1`, 108% (inactive); under `CN/C(=C\[N+](=O)[O-])NCCSCc1csc(CN(C)C)n1`, 95.9% (inactive).
As for `O=C(Nc1ccc(Br)cn1)c1ccc([N+](=O)[O-])o1`, the figure is 105% (inactive).
In the case of `Cn1ncc(N2CCN(S(=O)(=O)c3ccc(Br)cc3)CC2)c(Cl)c1=O`, the GFP response vs DMSO is 170% (active).
`CCOC(=O)c1cc2cc3ccccc3cc2oc1=O`: the GFP response vs DMSO is 88.3% (inactive).
Take `Cc1ccc(C(=O)NCC(=O)NC2CC2)cc1`: the GFP response vs DMSO is 97.3% (inactive).
Take `Cc1ccnc(NC(=O)CCNS(=O)(=O)c2ccc(C)c(C)c2)c1`: the GFP response vs DMSO was 81.8% (inactive).
As for `CCCCN1C(=O)c2ccc(C(=O)Nc3ccc(S(=O)(=O)N(C)C)cc3)cc2C1=O`, the figure is 93.7% (inactive); as for `CC(C)=NN1C(=O)c2ccccc2NC1(C)C`, 103% (inactive).
For `Cc1cccc(Nc2nc3c(S(=O)(=O)c4ccccc4)nnn3c3ccccc23)c1C`, the GFP response vs DMSO is 783% [may fluoresce green] (active).
Turning to `NC(=O)c1ccccc1N=Cc1ccc2ccccc2c1`, the GFP response vs DMSO was 88.2% (inactive).
Under `COc1ccc(Cl)cc1NC(=O)CN(C)C(=O)CCCc1c[nH]c2ccccc12` stands 99.5% (inactive); under `O=C(O[C@@H]1[C@H](Cc2ccccc2)NS(=O)(=O)[C@H]2C[C@@H]3C=C[C@]12O3)c1ccccc1Br`, 97.1% (inactive); under `Cc1ccc(C(=O)CSc2ccccc2C(=O)O)cc1`, 104% (inactive).
Under `CC(=O)Nc1ccc(Nc2nc3c(S(=O)(=O)c4ccc(C)c(C)c4)nnn3c3ccccc23)cc1` stands 89.9% (inactive).
Turning to `Nc1ccccc1SC(C[N+](=O)[O-])c1ccccc1` (stereo unspecified), the GFP response vs DMSO is 209% (active).
